Laboratory results: PubChem BioAssay (NCATS)
Records with an inconclusive call do not appear. The source made the active and inactive calls. Calls come from the whole dose curve; as a rule, active = well fitted curve in the direction sought with a large enough effect; inconclusive = small, poorly fitted or top-dose-only effect, or another doubt; inactive = no such curve, though single readings can be large; an effect the other way counts as inactive or inconclusive.

How the values were obtained:
CRL-7250 = normal cell line; test: Cytotoxic Profiling of Annotated Libraries Using Quantitative High-Throughput Screening (AID 1296008); details: Five cell lines viability, CellTiter-Glo ATP luminescence, 48-72 h; max response: active compounds read low; note: nearly all actives have a fitted effect of over 60% in size; for max response: % is set by controls: 0 for no effect and ±100 for the full control effect
Procedure, shortened: (§1)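 Cells exposed to compounds for 48 or 72 hr at 37 degrees Celsius. Viability read as ATP-coupled luminescence with CellTiter-Glo after 10 min at room temperature.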

HEK293 = test: as above; details: Five cell lines viability, CellTiter-Glo ATP luminescence, 48-72 h; max response: active compounds read low
Procedure, shortened: as §1

HaCat = test: as above; details: Five cell lines viability, CellTiter-Glo ATP luminescence, 48-72 h; max response: active compounds read low
Procedure, shortened: as §1

KB-3-1 = test: as above; details: Five cell lines viability, CellTiter-Glo ATP luminescence, 48-72 h; max response: active compounds read low
Procedure, shortened: as §1

NIH3T3 [1] = test: as above; details: Five cell lines viability, CellTiter-Glo ATP luminescence, 48-72 h; max response: active compounds read low
Procedure, shortened: as §1

NIH3T3 [2] = test: qHTS assay to identify novel small-molecules to repurpose for Merkel cell carcinoma treatment (AID 1296009); details: MCC and control cell lines, CellTiter-Glo viability, 72 h; at 44.8 µM (top of the series) unless noted; note: nearly all actives have a fitted effect of over 60% in size
Procedure, shortened: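 Dose-response viability screen; 72 hr exposure at 37 degree celsius; CellTiter-Glo added, 10 min room temperature, luminescence read; RLUs scaled between no-cell and DMSO wells.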

C33A = test: Primary qHTS to identify gynecologic anti-cancer compounds using libraries of approved drugs and bioactive compounds (AID 1345084); details: Gynecologic cancer cell panel viability, ATPlite luminescence, 48 h; series mostly up to 57.5 µM; note: % is set by controls: 0 for no effect and ±100 for the full control effect; nearly all actives have a fitted effect of over 55% in size
Procedure, shortened: (§2)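 Five-concentration response, 48 h; readout is ATP-driven luciferase luminescence.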

CAOV3 = test: as above; details: Gynecologic cancer cell panel viability, ATPlite luminescence, 48 h; series mostly up to 57.5 µM
Procedure, shortened: as §2

CASKI = test: as above; details: Gynecologic cancer cell panel viability, ATPlite luminescence, 48 h; series mostly up to 57.5 µM
Procedure, shortened: as §2

Es-2 = test: as above; details: Gynecologic cancer cell panel viability, ATPlite luminescence, 48 h; series mostly up to 57.5 µM
Procedure, shortened: as §2

HeLa = test: as above; details: Gynecologic cancer cell panel viability, ATPlite luminescence, 48 h; series mostly up to 57.5 µM
Procedure, shortened: as §2

Hek293T = test: as above; details: Gynecologic cancer cell panel viability, ATPlite luminescence, 48 h, control line for the selectivity index; series mostly up to 57.5 µM
Procedure, shortened: as §2

JEG-3 = test: as above; details: Gynecologic cancer cell panel viability, ATPlite luminescence, 48 h; series mostly up to 57.5 µM
Procedure, shortened: as §2

OV90 = test: as above; details: Gynecologic cancer cell panel viability, ATPlite luminescence, 48 h; series mostly up to 57.5 µM
Procedure, shortened: as §2

C=C1C(O)CC2C(C(=O)O)=COC(O[C@@H]3O[C@H](COC(=O)c4ccc(O)cc4)[C@@H](O)[C@H](O)[C@H]3O)C12 (stereo partly drawn)
inactive: outcome (CRL-7250) | max response (HEK293) -1.77% | max response (HaCat) 2.09% | outcome (KB-3-1) | outcome (NIH3T3 [1]) | outcome (NIH3T3 [2]) inactive [at 17.4 µM] | Potency (C33A) | Potency (CAOV3) | outcome (CASKI) | Potency (Es-2) | Potency (HeLa) | Potency (Hek293T) | Potency (JEG-3) | Potency (OV90)

CC1=CC(=O)CC(C)(C)C1/C=C/C(C)OC1OC(COC2OCC(O)C(O)C2O)C(O)C(O)C1O (stereo not drawn)
inactive: max response (CRL-7250) 0.665% | max response (HEK293) -4.28% | max response (HaCat) -0.25% | max response (KB-3-1) 9.19% | outcome (NIH3T3 [1]) | outcome (NIH3T3 [2]) inactive [at 17.4 µM] | Potency (C33A) | Potency (CAOV3) | outcome (CASKI) | Potency (Es-2) | Potency (HeLa) | Potency (Hek293T) | Potency (JEG-3) | Potency (OV90)

CC(C)=CCC(O)[C@](C)(O)C1[C@H](O)C[C@@]2(C)C3CC=C4C(C[C@H](O)[C@@H](O[C@@H]5O[C@H](CO)[C@@H](O)[C@H](O)[C@H]5O)C4(C)C)[C@]3(C)C(=O)C[C@]12C (stereo partly drawn)
inactive: max response (CRL-7250) 4.58% | max response (HEK293) -6.78% | max response (HaCat) -8.01% | outcome (KB-3-1) | outcome (NIH3T3 [1]) | outcome (NIH3T3 [2]) inactive [at 17.4 µM] | Potency (C33A) | Potency (CAOV3) | outcome (CASKI) | Potency (Es-2) | Potency (HeLa) | Potency (Hek293T) | Potency (JEG-3) | Potency (OV90)

CC1(C)C=Cc2c(ccc3c2[N+]([O-])=C2C3(O)CC34NC(=O)C5(CCCN5C3=O)CC4C2(C)C)O1 (stereo not drawn)
inactive: max response (CRL-7250) -1.3% | max response (HEK293) -1.32% | max response (HaCat) -0.0821% | outcome (KB-3-1) | outcome (NIH3T3 [1]) | outcome (NIH3T3 [2]) inactive [at 17.4 µM] | Potency (C33A) | Potency (CAOV3) | outcome (CASKI) | Potency (Es-2) | Potency (HeLa) | Potency (Hek293T) | Potency (JEG-3) | Potency (OV90)

COC(=O)C1=CO[C@@H](O[C@@H]2O[C@H](CO)[C@@H](O)[C@H](O)[C@H]2O)[C@@H]2[C@@H](C)[C@@H](OC(=O)/C=C/c3ccccc3)[C@@H](O)[C@H]12
inactive: max response (CRL-7250) -5.94% | max response (HEK293) -9.01% | max response (HaCat) -9.9% | outcome (KB-3-1) | outcome (NIH3T3 [1]) | outcome (NIH3T3 [2]) inactive [at 17.4 µM] | Potency (C33A) | Potency (CAOV3) | outcome (CASKI) | Potency (Es-2) | Potency (HeLa) | Potency (Hek293T) | Potency (JEG-3) | Potency (OV90)

C=C1C[C@H](O)[C@@H](O)[C@@]2(C)C1[C@@H](O)[C@H]1OC(=O)C3[C@@H](C)[C@@H](O)[C@H](O)C2[C@]31C (stereo partly drawn)
inactive: max response (CRL-7250) -9.79% | max response (HEK293) 3.52% | max response (HaCat) -3.92% | outcome (KB-3-1) | outcome (NIH3T3 [1]) | outcome (NIH3T3 [2]) | Potency (C33A) | Potency (CAOV3) | outcome (CASKI) | Potency (Es-2) | Potency (HeLa) | Potency (Hek293T) | Potency (JEG-3) | Potency (OV90)

COc1ccc(C2C(C(=O)O)C(C(=O)O)C2c2ccc(OC)cc2O[C@@H]2O[C@H](CO)[C@@H](O)[C@H](O)[C@H]2O)c(O[C@@H]2O[C@H](CO)[C@@H](O)[C@H](O)[C@H]2O)c1 (stereo partly drawn)
inactive: max response (CRL-7250) -9.53% | max response (HEK293) -17.5% | max response (HaCat) 0.767% | max response (KB-3-1) -1.86% | outcome (NIH3T3 [1]) | outcome (NIH3T3 [2]) inactive [at 17.4 µM] | Potency (C33A) | Potency (CAOV3) | outcome (CASKI) | Potency (Es-2) | Potency (HeLa) | Potency (Hek293T) | Potency (JEG-3) | Potency (OV90)

O=C(OC[C@H]1O[C@@H](Oc2ccccc2CO)[C@H](O)[C@@H](O)[C@@H]1O)c1ccccc1
inactive: max response (CRL-7250) -0.775% | max response (HEK293) 0.13% | max response (HaCat) 0.855% | max response (KB-3-1) 3.27% | outcome (NIH3T3 [1]) | outcome (NIH3T3 [2]) | Potency (C33A) | Potency (CAOV3) | outcome (CASKI) | Potency (Es-2) | Potency (HeLa) | Potency (Hek293T) | Potency (JEG-3) | Potency (OV90)

CC1=C[C@H](O)[C@H]2C(C)(C)CCC[C@]2(C)[C@@]1(O)CO
inactive: max response (CRL-7250) -1.57% | max response (HEK293) -4.11% | max response (HaCat) 3.1% | outcome (KB-3-1) | outcome (NIH3T3 [1]) | outcome (NIH3T3 [2]) | Potency (C33A) | Potency (CAOV3) | outcome (CASKI) | Potency (Es-2) | Potency (HeLa) | Potency (Hek293T) | Potency (JEG-3) | Potency (OV90)

CC(C)(C)NS(=O)(=O)c1ccc(-c2ccc3[nH]nc(N)c3c2)cc1
inactive: max response (CRL-7250) -6.71% | max response (HEK293) -2.12% | max response (HaCat) -19% | max response (KB-3-1) 8.07% | outcome (NIH3T3 [1]) | outcome (NIH3T3 [2]) | Potency (C33A) | Potency (CAOV3) | outcome (CASKI) | Potency (Es-2) | Potency (HeLa) | Potency (Hek293T) | Potency (JEG-3) | Potency (OV90)

CC(C)=CC1C[C@](C)(O)[C@@H]2[C@H]3CCC4[C@@]5(C)CC[C@H](O[C@@H]6OC[C@H](O)[C@H](O[C@@H]7O[C@H](CO[C@@H]8O[C@H](CO)[C@@H](O)[C@H](O)[C@H]8O)[C@@H](O)[C@H](O)[C@H]7O)[C@H]6O[C@@H]6O[C@@H](C)[C@H](O)[C@@H](O)[C@H]6O)C(C)(C)[C@@H]5CC[C@@]4(C)[C@@]34CO[C@@]2(C4)O1 (stereo partly drawn)
inactive: max response (CRL-7250) -1.09% | max response (HEK293) -3.55% | max response (HaCat) 4.88% | outcome (KB-3-1) | outcome (NIH3T3 [1]) | outcome (NIH3T3 [2]) inactive [at 9.27 µM] | activity change, negative = cytotoxicity (C33A) 25.2% [at 11.6 µM] | activity change, negative = cytotoxicity (CAOV3) 4.48% [at 11.6 µM] | activity change, negative = cytotoxicity (CASKI) 12.3% [at 11.6 µM] | activity change, negative = cytotoxicity (Es-2) 11.4% [at 11.6 µM] | activity change, negative = cytotoxicity (HeLa) 6.98% [at 11.6 µM] | activity change, negative = cytotoxicity (Hek293T) -1.62% [at 11.6 µM] | activity change, negative = cytotoxicity (JEG-3) 8.28% [at 11.6 µM] | activity change, negative = cytotoxicity (OV90) 5% [at 11.6 µM]

C=C1CCC2C(C)(C)CC(O)CC2(C)C1CCC(C)CCOC(=O)CCC(=O)O (stereo not drawn)
inactive: max response (CRL-7250) -28.7% | max response (HEK293) -12.9% | max response (HaCat) -1.5% | max response (KB-3-1) -6.16% | outcome (NIH3T3 [1]) | outcome (NIH3T3 [2]) inactive [at 17.4 µM] | Potency (C33A) | Potency (CAOV3) | outcome (CASKI) | Potency (Es-2) | Potency (HeLa) | Potency (Hek293T) | Potency (JEG-3) | Potency (OV90)
